The record followed here is PubChem BioAssay (NCATS).

Inconclusive results are not listed. Values without a mark were called inactive. Calls come from the whole dose curve; as a rule, active = well fitted activation curve with a large enough effect; inconclusive = small, poorly fitted or top-dose-only effect; inactive = no such curve, though single readings can be large or run the other way. Numbered stars: 1 amine (or outer) side, 2 acyl side, 3 side chain; on linkers, the order of the positions; unused ones are H or OH. Square brackets hold non-standard residues; d marks the D form. Peptide text beside a SMILES is read from it. * marks the point of attachment. ξ: configuration not given here. X9 = CCC(C)(N*)C(=O)C1CC[C@@H](C(=O)N[C@@H](Cc2ccccc2)C(=O)NCC(=O)O)N1; X8 = O=C([C@@H]1CC(O)CN1[*:1])[*:2]; aIle = CC[C@@H](C)[C@H](N)C(=O)O; Thr(3ξ) = CC(O)[C@H](N)C(=O)O; ξIva = CCC(C)(N)C(=O)O; Aib = CC(C)(N)C(=O)O

Cellular tumor antigen p53 (Homo sapiens), sequence (P04637 whole entry, looked up): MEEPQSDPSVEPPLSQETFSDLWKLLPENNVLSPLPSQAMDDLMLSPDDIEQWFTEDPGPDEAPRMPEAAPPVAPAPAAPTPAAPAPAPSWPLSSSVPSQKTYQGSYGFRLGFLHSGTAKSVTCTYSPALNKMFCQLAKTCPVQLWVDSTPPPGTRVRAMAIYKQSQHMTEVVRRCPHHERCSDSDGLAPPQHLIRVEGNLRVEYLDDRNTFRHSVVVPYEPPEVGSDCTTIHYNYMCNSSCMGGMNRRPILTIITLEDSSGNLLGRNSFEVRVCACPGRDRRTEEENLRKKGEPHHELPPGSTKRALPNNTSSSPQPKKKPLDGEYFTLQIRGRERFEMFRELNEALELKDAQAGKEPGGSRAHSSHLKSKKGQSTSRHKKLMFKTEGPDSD

In the test the target is Cellular tumor antigen p53 (Homo sapiens) (UniProt P04637). Briefly: Primary qHTS for small molecule compounds that upregulate eGFP-tagged delta133p53alpha (in N-terminal) cells. (AID 2060322).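 Note: series mostly up to about 56 µM; 0% = DMSO vehicle and 100% = reference activator; nearly all actives have a fitted effect of over 75% in size.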 As to conditions: NCI-H358 eGFP-delta133p53alpha fluorescence, 24 h; activation: hits give high values. The essentials:
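NCI-H358 cells pre-induced 24 h with 10 ng/ml doxycycline to express N-terminal eGFP-delta133p53alpha, then dosed 24 h at 37C without doxycycline; fixed, Hoechst-stained, GFP intensity by laser scanning cytometry, normalized to DMSO (0%) and 57.5 uM 5-azacytidine (100%).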
(In general: Quantitative high-throughput screening tests each substance at several concentrations.)
Consider `CC(=O)O[C@@H]1[C@@H](O)[C@H](C)O[C@@H](O[C@H]2[C@@H]3C=CO[C@@H](O[C@@H]4O[C@H](CO)[C@@H](O)[C@H](O)[C@H]4O)[C@@H]3[C@@]3(CO)O[C@@H]23)[C@@H]1OC(=O)/C=C/c1ccccc1`, for which the activation is 4.58%.
For `COc1c2c(cc3c1-c1c(cc4c(c1OC)OCO4)CC(C)C(C)C3)OCO2` (stereo not given), the activation is -6.87%.
Then `COC(=O)C(CC1(O)c2ccccc2N2C(=O)C(CC(C)C)NC21)n1cnc2ccccc2c1=O` (stereo not given), with -1.53%; and `C[C@H]1CC[C@@]2(OC1)O[C@H]1CC3C4CC=C5C[C@H](O)C[C@@H](O[C@@H]6O[C@@H](C)[C@H](O)[C@@H](O)[C@H]6O[C@@H]6O[C@@H](C)[C@H](O)[C@@H](O)[C@H]6O)[C@]5(C)C4CC[C@]3(C)[C@H]1[C@@H]2C` (stereo not given in full), with -13.7%.
`COc1ccc(C[C@H]2COC(=O)[C@@H]2Cc2ccc(O[C@@H]3O[C@H](CO)[C@@H](O)[C@H](O)[C@H]3O)c(OC)c2)cc1OC`: the activation was 15.2%.
Then `O=C(Cc1ccccc1)OC[C@H]1O[C@H](O[C@H]2O[C@H](CO)[C@@H](O)[C@H](O)[C@H]2O)[C@H](O)[C@@H](O)[C@@H]1O`, with -3.05%.
Consider `C=C(C(=O)O)C1CC2=C(C)CCCC2(C)C[C@@H]1O` (stereo not given in full), for which the activation was -16.1%.
Then `C[C@@H]1O[C@@H](O[C@H]2[C@H](OC(=O)[C@]34CCC(C)(C)C[C@H]3C3=CCC5[C@@]6(C)CC[C@H](O[C@@H]7O[C@H](CO[C@@H]8OC[C@H](O)[C@H](O)[C@H]8O[C@@H]8OC[C@@H](O)[C@H](O)[C@H]8O)[C@@H](O)[C@H](O)[C@H]7O)C(C)(C)C6CC[C@@]5(C)[C@]3(C)C[C@H]4O)O[C@H](CO)[C@@H](O)[C@@H]2O)[C@H](O[C@@H]2O[C@H](CO)[C@@H](O)[C@H](O)[C@H]2O)[C@H](O)[C@H]1O[C@@H]1OC[C@@H](O)[C@H](O[C@@H]2OC[C@@H](O)[C@H](O)[C@H]2O)[C@H]1O` (stereo not given in full), with -9.92%; and `COc1ccc(CC(=O)NCc2ccccc2-c2ccccc2C(=O)NCCc2cccnc2)cc1`, with 0.955%.
For the compound `C=C(C(=O)O)[C@@H]1CC[C@H](C)[C@@H]2CC(=O)C(C)=C2C1`, the activation is -8.04%.
With `Cc1ccc(Sc2cncc3sc(C(N)=O)cc23)cc1`, the activation is -17.7%.
Then `C=C(C)[C@@]1(O)C[C@@]2(C)C(=CC1=O)CC[C@@H](O)[C@@H]2C`, with -3.82%; and `O=C1NC2CCc3nc4ccccc4c(=O)n3C2=Nc2ccccc21` (stereo not given), with -8.93%; and `CC[C@@H](C)[C@H](NC(=O)C(C)(C)NC(=O)[C@H](CCC(N)=O)NC(=O)C(C)(CC)NC(=O)[C@H](Cc1c[nH]c2ccccc12)NC(C)=O)C(=O)N[C@H](C(=O)NC(C)(C)C(=O)N[C@@H](CC(C)C)C(=O)NC(C)(C)C(=O)N1CCC[C@H]1C(=O)N[C@@H](CCC(N)=O)C(=O)NC(C)(C)C(=O)N1CC(O)C[C@H]1C(=O)NC(C)(CC)C(=O)C1CC[C@@H](C(=O)N[C@@H](Cc2ccccc2)C(=O)NCC(=O)O)N1)C(C)O` (stereo not given in full) (Ac-W[ξIva]Q[Aib][aIle][Thr(3ξ)][Aib]L[Aib]PQ[Aib][X8]-X9), with 3.57%.
Consider `COc1cc(C)c(C(=O)O[C@H]2[C@@H](O)[C@H](n3ccc(=O)[nH]c3=O)O[C@@H]2CO)c(OC)c1`, for which the activation was -3.05%.
Turning to `CCOc1nc(NC(=O)Cc2cc(OC)ccc2OC)cc(N)c1C#N`, the activation was 15%.
Consider `C=C1C(=O)O[C@@H]2C=C(COC(C)=O)CC/C=C(\CO)CC[C@@H]12`, for which the activation is 3.82%.
The same measure for `O=C(O)c1cccc(-c2ccc(-c3cn(C(=O)N4CCCCC4Cc4ccccc4)nn3)cc2)c1` (stereo not given): -9.67%.
Turning to `CC(=O)/C=C/C1C(C)CC(O[C@@H]2O[C@H](CO)[C@@H](O)[C@H](O)[C@H]2O)CC1(C)C` (stereo not given in full), the activation was -0.893%.
As to `N#Cc1cc(-c2ccnc(Nc3ccc(N4CCOCC4)cc3)n2)ccc1OC1CCOCC1`, the activation was -18.8%.
Regarding `CCCO[C@@H]1O[C@H](CO)[C@@H](O)[C@H](O)[C@H]1O[C@@H]1OC[C@@H](O)[C@H](O)[C@H]1O`, the activation is -15.3%.
The same measure for `C[C@@H]1O[C@@H](O[C@H]2[C@H](O)[C@@H](O)[C@H](OC[C@H]3O[C@@H](OC(=O)[C@]45CCC(C)(C)C[C@H]4C4=CCC6[C@@]7(C)C[C@H](O)[C@H](O[C@@H]8O[C@H](CO)[C@@H](O)[C@H](O)[C@H]8O)[C@@](C)(C(=O)O)C7CC[C@@]6(C)[C@]4(C)CC5)[C@H](O[C@@H]4O[C@H](CO)[C@@H](O)[C@H](O)[C@H]4O)[C@@H](O)[C@@H]3O)O[C@@H]2CO)[C@H](O)[C@H](O)[C@H]1O` (stereo not given in full): 18.8%.
In the case of `C[C@@H]1CC[C@]2(C(=O)O[C@@H]3O[C@H](CO[C@@H]4O[C@H](CO)[C@@H](O)[C@H](O)[C@H]4O)[C@@H](O)[C@H](O)[C@H]3O)CC[C@]3(C)C(=CCC4[C@@]5(C)CC[C@H](O)[C@](C)(C(=O)O)C5CC[C@]43C)[C@@H]2[C@]1(C)O` (stereo not given in full), the activation was -6.11%.
Regarding `Cc1ccc(-c2ncc[nH]2)cc1NC(=O)c1ccc(OCc2ccccn2)cc1`, the activation is -2.86%.
Then `C[C@@H]1O[C@@H](O[C@H]2[C@H](O)[C@@H](O)[C@H](OC3CCC4(C)C5CCC(C)(C(CO)OC6OC(CO)C(O)C(O)C6O)CC5=CCC4C3(C)C)O[C@@H]2CO)[C@H](O)[C@H](O)[C@H]1O` (stereo not given in full), with -22.9%; and `CN1CCN(c2ccc(Nc3cc(-c4cccc(-n5ccc6cc(C7CC7)cc(F)c6c5=O)c4CO)cn(C)c3=O)nc2)CC1`, with 2.68%; and `C=C(C)[C@@H]1CC[C@](C)(O)[C@@H](OC(=O)c2ccccc2)C1`, with -15.2%.
Regarding `COC(=O)C[C@H]1C(C)(C)[C@H](OC(=O)c2ccccc2)C2CC3=C4CC(=O)O[C@@H](c5ccoc5)[C@]4(C)CCC3[C@@]1(C)C2=O` (stereo not given in full), the activation was -5.34%.
The same measure for `CC(=O)OC1C(C)C2C(OC3OC(CO)C(O)C(O)C3O)OC=C(C(=O)O)C2C1OC(=O)c1ccccc1` (stereo not given): 5.34%; for `CC(C)c1cc(C(=O)N2CC[C@@H](NC(=O)C3CC3)C2)n[nH]1`: -7.67%; for `COC1C(OC(=O)/C=C/C=C/C=C/C=C/C(=O)O)CCC2(CO2)C1C1(C)OC1CC=C(C)C` (stereo not given): 10.7%.
As for `COc1cc(/C=C/C(=O)O[C@@H]2C[C@@](O)(C(=O)O)C[C@@H](O)[C@@H]2O)ccc1O`, the activation is -1.53%.
Turning to `CC(=O)OC/C(=C/C(=O)O)CC[C@@H]1C(C=O)=CC[C@@H]2C(C)(C)CCC[C@@]12C`, the activation is -32.8%.
As to `C=CCc1ccc(OC(C)Cc2ccc(OC)c(OC)c2)c(OC)c1` (stereo not given), the activation is -15.2%.
Regarding `CC(C)C1NC(=O)C(CC2(O)c3ccccc3N3C(=O)C(Cc4ccccc4)NC32)NC1=O` (stereo not given), the activation is -9.82%.
The same measure for `CC(C#N)C(C)O[C@@H]1O[C@H](CO)[C@@H](O)[C@H](O)[C@H]1O` (stereo not given in full): 24.1%; for `C=CC1(C)C=C2C(=O)CC3C(C)(C)CCCC3(C(=O)O)C2(O)CC1` (stereo not given): -15.3%.
On to `CC(=O)NC1C(OC2CCC3(C)C(CCC4(C)C3CC=C3C5CC(C)(C)CCC5(C(=O)O)C(O)CC34C)C2(C)C)OC(CO)C(O)C1O` (stereo not given), for which the activation was 1.53%.
`COC(=O)c1cc(OC)cc(OC)c1C(=O)c1c(OC)cc2c(c1O)C1CCC(O)C(C)(O2)O1` (stereo not given): the activation was 25.2%.
Then `CC(C)=CCc1ccc(Oc2c(O)cc(C)cc2CO)c(C(=O)O)c1O`, with 3.82%.
